# Paper PMC7862700, “An all-to-all approach to the identification of sequence-specific readers for epigenetic DNA modifications on cytosine”
# Experiments:
# Experiment in all cases: DAPPL (digital affinity profiling via proximity ligation, sequencing); 10 mM Tris-HCl pH 7.5, 50 mM NaCl, 1 mM DTT, 4% glycerol, room temperature, 30 min; GST-TFs on glutathione beads, 16-mer random dsDNA library, 0.1% formaldehyde crosslink after washing; high values mean tight binding
# FLI1 = target: T1, FLI1 (Homo sapiens, UniProt Q01543 1-452); details: protein: recombinant; tags: N-terminal GST; dsDNA, one strand shown
# T1 sequence: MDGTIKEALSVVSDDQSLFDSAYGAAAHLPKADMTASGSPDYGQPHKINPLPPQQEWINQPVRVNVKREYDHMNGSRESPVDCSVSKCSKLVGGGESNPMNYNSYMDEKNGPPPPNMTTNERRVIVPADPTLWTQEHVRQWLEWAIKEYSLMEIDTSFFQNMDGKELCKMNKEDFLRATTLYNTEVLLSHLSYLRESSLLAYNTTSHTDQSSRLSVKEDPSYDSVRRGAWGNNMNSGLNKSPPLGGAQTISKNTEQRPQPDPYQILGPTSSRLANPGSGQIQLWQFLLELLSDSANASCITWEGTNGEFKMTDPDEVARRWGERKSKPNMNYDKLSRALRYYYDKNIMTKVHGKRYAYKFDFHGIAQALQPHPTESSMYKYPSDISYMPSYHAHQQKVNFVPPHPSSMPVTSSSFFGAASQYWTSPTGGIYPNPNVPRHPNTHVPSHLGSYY
# In short: (§1)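 Beads coated with glutathione captured GST-fused human transcription factors that had been expressed in yeast, and the factors were then given DNA barcodes and pooled with a tag-only sample. The pools were incubated with 200 nmole of a random double-stranded 16-mer DNA library in Tris/NaCl/DTT/glycerol buffer for 30 min at room temperature, washed, crosslinked with 0.1% formaldehyde and proximity-ligated with BsaI/T4 ligase at 37 °C for 1 h. PCR amplification and Illumina NextSeq500 sequencing came last. Binding signal is each hexamer's read frequency for a factor divided by its frequency for the tag-only sample.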
# ELK1 = target: T2, ELK1 (Homo sapiens, UniProt P19419 1-428); details: protein: recombinant; tags: N-terminal GST; dsDNA, one strand shown
# T2 sequence: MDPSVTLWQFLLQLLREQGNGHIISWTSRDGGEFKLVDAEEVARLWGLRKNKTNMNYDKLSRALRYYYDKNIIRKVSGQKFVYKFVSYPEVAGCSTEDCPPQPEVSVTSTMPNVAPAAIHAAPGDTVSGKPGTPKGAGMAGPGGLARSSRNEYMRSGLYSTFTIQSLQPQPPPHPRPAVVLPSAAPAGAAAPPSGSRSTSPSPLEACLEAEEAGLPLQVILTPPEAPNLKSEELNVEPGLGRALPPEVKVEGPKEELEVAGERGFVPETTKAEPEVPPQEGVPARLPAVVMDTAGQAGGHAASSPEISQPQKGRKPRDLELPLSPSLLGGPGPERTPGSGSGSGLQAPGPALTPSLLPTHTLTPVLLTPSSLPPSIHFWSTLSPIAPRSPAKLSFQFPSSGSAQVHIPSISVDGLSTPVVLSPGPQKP
# In short: as §1
# GABPA = target: T3, GABPA (Homo sapiens, UniProt Q06546 1-454); details: protein: recombinant; tags: N-terminal GST; dsDNA, one strand shown
# T3 sequence: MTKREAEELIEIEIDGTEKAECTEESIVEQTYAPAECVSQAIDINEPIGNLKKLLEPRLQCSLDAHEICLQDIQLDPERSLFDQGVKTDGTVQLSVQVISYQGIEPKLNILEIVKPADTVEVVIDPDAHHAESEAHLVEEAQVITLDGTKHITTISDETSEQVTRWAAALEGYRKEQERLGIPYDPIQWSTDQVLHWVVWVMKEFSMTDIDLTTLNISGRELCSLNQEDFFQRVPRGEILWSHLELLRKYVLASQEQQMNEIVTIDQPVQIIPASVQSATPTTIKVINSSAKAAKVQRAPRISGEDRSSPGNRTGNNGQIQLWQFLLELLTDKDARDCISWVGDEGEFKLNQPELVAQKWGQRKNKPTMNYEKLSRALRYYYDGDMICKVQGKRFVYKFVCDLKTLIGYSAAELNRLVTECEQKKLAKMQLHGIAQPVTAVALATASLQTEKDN
# In short: as §1
# ERG = target: T4, ERG (Homo sapiens, UniProt P11308 1-479); details: protein: recombinant; tags: N-terminal GST; dsDNA, one strand shown
# T4 sequence: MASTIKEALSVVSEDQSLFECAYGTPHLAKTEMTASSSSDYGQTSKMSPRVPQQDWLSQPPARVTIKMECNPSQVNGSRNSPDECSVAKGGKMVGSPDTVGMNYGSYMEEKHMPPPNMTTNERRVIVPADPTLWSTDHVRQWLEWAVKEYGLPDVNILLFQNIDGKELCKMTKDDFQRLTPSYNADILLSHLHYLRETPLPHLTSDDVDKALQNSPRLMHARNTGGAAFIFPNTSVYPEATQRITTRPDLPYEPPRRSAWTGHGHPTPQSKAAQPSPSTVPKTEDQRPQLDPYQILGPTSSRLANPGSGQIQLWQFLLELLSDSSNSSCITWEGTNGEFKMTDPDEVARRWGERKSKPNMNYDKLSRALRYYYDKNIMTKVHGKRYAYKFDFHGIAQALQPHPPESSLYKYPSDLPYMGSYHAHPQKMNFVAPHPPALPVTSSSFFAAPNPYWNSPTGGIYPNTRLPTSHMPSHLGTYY
# In short: as §1
# ELF1 = ELF1 (Homo sapiens, UniProt P32519 1-619); details: protein: recombinant; tags: N-terminal GST; dsDNA, one strand shown
# In short: as §1
# EHF = target: T5, EHF (Homo sapiens, UniProt Q9NZC4 1-300); details: protein: recombinant; tags: N-terminal GST; dsDNA, one strand shown
# T5 sequence: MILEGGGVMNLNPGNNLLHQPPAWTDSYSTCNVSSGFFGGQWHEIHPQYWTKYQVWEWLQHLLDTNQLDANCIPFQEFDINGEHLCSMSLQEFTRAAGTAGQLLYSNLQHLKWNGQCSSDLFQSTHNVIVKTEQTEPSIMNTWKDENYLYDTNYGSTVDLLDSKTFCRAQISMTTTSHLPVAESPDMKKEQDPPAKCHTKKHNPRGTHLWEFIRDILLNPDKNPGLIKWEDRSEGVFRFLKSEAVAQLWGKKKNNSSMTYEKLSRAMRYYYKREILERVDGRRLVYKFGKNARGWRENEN
# In short: as §1
# SPI1 = SPI1 (Homo sapiens, UniProt P17947 1-270); details: protein: recombinant; tags: N-terminal GST; dsDNA, one strand shown
# In short: as §1
# SPIB = SPIB (Homo sapiens, UniProt Q01892 1-262); details: protein: recombinant; tags: N-terminal GST; dsDNA, one strand shown
# In short: as §1
# ELK3 = target: T6, ELK3 (Homo sapiens, UniProt P41970 1-407); details: protein: recombinant; tags: N-terminal GST; dsDNA, one strand shown
# T6 sequence: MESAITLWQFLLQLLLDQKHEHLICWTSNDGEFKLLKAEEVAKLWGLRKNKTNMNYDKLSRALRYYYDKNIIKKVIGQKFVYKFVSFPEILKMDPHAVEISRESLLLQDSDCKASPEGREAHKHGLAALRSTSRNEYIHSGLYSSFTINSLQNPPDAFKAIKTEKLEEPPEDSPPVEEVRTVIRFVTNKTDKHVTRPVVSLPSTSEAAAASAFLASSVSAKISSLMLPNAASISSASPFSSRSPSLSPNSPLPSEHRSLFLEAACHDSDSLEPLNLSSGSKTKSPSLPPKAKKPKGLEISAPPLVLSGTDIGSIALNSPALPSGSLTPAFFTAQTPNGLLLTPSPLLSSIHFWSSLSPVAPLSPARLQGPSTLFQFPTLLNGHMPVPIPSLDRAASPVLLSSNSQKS
# In short: as §1
# FEV = target: T7, FEV (Homo sapiens, UniProt Q99581 1-238); details: protein: recombinant; tags: N-terminal GST; dsDNA, one strand shown
# T7 sequence: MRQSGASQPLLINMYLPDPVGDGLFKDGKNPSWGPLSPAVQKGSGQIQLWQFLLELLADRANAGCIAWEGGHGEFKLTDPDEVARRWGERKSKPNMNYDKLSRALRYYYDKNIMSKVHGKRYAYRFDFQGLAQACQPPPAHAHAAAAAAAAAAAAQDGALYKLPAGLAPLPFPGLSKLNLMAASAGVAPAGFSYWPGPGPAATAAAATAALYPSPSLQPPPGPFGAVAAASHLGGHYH
# In short: as §1
# ETV5 = ETV5 (Homo sapiens, UniProt P41161 1-510); details: protein: recombinant; tags: N-terminal GST; dsDNA, one strand shown
# In short: as §1
# HSF1 = HSF1 (Homo sapiens, UniProt Q00613 1-529); details: protein: recombinant; tags: N-terminal GST; chain copies: 3; dsDNA, one strand shown
# In short: as §1
# SPIC = target: T8, SPIC (Homo sapiens, UniProt Q8N5J4 1-248); details: protein: recombinant; tags: N-terminal GST; dsDNA, one strand shown
# T8 sequence: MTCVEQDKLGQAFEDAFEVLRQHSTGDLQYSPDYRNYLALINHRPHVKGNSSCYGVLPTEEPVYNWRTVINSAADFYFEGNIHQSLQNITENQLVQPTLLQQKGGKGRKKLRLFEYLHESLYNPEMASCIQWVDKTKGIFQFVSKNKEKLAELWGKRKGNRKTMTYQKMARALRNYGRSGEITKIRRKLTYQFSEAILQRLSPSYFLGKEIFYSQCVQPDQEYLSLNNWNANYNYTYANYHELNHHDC
# In short: as §1
# ELF4 = ELF4 (Homo sapiens, UniProt Q99607 1-663); details: protein: recombinant; tags: N-terminal GST; dsDNA, one strand shown
# In short: as §1
# ELK4 = target: T9, ELK4 (Homo sapiens, UniProt P28324-2 1-405); details: protein: recombinant; tags: N-terminal GST; dsDNA, one strand shown
# T9 sequence: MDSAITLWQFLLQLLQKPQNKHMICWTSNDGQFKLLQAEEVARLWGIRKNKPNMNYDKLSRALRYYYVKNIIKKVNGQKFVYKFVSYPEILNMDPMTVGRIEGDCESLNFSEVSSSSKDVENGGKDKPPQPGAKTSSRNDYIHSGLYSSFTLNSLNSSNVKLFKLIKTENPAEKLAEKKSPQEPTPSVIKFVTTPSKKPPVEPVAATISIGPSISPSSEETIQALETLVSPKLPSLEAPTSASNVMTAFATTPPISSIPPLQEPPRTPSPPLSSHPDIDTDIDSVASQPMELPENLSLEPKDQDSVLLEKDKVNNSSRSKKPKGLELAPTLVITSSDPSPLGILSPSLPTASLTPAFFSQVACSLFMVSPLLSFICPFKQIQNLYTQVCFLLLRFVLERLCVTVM
# In short: as §1
# ETV2 = target: T10, ETV2 (Homo sapiens, UniProt O00321 1-342); details: protein: recombinant; tags: N-terminal GST; dsDNA, one strand shown
# T10 sequence: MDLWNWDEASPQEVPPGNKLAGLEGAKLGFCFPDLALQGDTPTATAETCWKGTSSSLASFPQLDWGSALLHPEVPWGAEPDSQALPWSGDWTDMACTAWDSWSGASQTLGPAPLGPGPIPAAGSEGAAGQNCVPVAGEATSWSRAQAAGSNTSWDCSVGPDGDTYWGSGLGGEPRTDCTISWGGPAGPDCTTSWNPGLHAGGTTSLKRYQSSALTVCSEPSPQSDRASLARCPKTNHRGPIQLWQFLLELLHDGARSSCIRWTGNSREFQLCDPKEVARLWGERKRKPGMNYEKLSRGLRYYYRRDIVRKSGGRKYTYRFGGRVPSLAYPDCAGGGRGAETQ
# In short: as §1
# ELF3 = target: T11, ELF3 (Homo sapiens, UniProt P78545 1-371); details: protein: recombinant; tags: N-terminal GST; dsDNA, one strand shown
# T11 sequence: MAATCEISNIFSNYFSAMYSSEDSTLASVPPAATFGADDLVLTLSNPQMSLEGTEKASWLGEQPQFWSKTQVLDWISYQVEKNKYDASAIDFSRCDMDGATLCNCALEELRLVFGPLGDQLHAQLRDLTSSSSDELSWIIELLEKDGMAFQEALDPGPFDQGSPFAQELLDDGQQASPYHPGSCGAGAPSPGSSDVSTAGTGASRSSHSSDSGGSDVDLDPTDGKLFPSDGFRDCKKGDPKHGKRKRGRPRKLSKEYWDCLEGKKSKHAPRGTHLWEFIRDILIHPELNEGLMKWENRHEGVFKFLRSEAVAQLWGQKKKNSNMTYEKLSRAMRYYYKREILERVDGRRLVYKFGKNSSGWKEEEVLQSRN
# In short: as §1
# CRX = CRX (Homo sapiens, UniProt O43186 1-299); details: protein: recombinant; tags: N-terminal GST; dsDNA, one strand shown
# In short: as §1
# ETV1 = ETV1 (Homo sapiens, UniProt P50549 1-477); details: protein: recombinant; tags: N-terminal GST; dsDNA, one strand shown
# In short: as §1
# CRX, sequence (O43186 whole entry): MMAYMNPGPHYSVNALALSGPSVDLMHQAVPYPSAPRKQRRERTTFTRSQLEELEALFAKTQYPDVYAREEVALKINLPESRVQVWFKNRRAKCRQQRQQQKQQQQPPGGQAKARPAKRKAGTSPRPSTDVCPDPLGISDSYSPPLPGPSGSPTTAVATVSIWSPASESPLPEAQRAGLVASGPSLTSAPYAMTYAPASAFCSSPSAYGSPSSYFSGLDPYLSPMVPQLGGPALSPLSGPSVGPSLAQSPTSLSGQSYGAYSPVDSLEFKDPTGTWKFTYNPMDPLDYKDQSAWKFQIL
# SPIB, sequence (Q01892 whole entry): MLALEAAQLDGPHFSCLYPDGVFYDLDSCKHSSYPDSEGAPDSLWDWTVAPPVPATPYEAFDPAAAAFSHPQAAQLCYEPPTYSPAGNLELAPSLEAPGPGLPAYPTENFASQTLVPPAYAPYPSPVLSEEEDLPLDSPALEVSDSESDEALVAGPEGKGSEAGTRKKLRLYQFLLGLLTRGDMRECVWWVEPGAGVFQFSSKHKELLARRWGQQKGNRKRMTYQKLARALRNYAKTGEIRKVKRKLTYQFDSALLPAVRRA
# ELF1, sequence (P32519 whole entry): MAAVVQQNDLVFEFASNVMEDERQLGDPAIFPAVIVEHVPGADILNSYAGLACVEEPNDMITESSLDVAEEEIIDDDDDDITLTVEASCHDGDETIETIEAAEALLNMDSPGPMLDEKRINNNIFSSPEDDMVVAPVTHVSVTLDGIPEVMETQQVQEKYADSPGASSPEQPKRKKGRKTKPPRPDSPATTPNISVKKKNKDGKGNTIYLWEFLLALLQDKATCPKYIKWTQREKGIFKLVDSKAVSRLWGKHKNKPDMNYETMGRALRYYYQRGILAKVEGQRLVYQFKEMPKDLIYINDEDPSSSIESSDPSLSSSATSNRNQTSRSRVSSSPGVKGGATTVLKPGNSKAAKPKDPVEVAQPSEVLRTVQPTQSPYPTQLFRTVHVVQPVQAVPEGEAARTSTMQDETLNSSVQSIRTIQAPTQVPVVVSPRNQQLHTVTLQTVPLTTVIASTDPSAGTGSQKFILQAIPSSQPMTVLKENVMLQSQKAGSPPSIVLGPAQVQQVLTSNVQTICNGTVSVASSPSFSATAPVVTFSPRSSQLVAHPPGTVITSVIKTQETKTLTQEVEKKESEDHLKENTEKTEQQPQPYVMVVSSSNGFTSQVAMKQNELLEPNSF
# HSF1, sequence (Q00613 whole entry): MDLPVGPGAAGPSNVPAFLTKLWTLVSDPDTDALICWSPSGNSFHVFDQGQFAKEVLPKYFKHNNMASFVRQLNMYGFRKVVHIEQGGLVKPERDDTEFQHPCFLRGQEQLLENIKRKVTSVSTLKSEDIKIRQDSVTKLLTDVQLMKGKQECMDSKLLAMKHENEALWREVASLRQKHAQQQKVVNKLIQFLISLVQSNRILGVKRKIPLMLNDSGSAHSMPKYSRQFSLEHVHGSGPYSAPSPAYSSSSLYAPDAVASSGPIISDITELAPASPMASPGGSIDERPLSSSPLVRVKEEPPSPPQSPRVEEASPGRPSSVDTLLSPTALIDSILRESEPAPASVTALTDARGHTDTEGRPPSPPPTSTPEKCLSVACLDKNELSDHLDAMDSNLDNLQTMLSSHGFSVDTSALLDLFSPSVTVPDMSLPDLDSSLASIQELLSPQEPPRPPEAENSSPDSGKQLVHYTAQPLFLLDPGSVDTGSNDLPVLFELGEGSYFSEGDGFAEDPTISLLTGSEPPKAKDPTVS
# ETV5, sequence (P41161 whole entry): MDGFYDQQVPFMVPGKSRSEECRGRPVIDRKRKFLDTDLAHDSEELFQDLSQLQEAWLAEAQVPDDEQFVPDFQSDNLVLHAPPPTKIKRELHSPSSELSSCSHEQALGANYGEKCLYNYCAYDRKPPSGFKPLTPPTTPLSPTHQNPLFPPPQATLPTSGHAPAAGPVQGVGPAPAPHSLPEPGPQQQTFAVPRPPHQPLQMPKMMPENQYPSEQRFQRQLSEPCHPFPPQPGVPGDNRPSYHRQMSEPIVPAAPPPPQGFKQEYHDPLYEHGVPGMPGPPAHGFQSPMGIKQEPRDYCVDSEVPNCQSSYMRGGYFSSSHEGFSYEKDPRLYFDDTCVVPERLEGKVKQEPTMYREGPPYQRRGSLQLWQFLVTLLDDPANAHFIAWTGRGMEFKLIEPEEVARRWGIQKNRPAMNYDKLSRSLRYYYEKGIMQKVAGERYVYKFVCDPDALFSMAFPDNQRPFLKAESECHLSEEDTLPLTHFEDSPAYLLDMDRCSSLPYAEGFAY
# ETV1, sequence (P50549 whole entry): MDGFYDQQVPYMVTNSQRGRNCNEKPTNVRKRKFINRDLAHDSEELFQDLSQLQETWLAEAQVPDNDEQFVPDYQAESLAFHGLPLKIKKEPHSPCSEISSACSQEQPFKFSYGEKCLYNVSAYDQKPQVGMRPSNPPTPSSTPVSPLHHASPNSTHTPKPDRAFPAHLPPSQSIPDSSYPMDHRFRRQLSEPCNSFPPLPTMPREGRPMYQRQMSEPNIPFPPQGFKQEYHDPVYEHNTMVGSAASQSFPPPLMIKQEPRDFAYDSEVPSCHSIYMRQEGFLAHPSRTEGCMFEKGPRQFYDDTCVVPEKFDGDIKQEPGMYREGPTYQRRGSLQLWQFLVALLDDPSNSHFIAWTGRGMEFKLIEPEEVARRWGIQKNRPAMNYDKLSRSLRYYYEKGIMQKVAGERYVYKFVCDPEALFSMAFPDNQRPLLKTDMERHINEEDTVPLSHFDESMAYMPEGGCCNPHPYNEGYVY
# ELF4, sequence (Q99607 whole entry): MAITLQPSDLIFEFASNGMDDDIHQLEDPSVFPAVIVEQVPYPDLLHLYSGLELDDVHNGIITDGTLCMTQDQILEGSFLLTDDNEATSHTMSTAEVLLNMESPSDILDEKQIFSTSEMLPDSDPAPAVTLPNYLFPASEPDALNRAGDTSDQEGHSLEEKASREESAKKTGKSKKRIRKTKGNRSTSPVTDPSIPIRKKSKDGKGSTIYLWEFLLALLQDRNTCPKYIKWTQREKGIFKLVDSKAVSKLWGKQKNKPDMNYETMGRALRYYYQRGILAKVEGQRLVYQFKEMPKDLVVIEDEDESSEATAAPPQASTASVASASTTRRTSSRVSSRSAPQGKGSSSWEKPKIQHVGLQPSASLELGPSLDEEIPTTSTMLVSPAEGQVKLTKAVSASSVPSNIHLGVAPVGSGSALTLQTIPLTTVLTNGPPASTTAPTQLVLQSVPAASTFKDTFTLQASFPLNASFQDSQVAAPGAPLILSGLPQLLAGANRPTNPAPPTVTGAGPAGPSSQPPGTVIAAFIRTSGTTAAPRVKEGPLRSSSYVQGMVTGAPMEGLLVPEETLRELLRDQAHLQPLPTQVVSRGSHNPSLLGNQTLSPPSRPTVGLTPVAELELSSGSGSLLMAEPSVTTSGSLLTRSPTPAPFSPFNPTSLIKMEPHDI
sequence,measurement,setting,value
CCTTTG,binding signal,FLI1,"1.32 fold enrichment (6-mer frequency, TF over GST control)"
same,binding signal,ELK1,"1.3 fold enrichment (6-mer frequency, TF over GST control)"
same,binding signal,GABPA,"1.4 fold enrichment (6-mer frequency, TF over GST control)"
same,binding signal,ERG,"1.37 fold enrichment (6-mer frequency, TF over GST control)"
same,binding signal,ELF1,"1.38 fold enrichment (6-mer frequency, TF over GST control)"
same,binding signal,EHF,"1.42 fold enrichment (6-mer frequency, TF over GST control)"
same,binding signal,SPI1,"1.47 fold enrichment (6-mer frequency, TF over GST control)"
same,binding signal,SPIB,"1.28 fold enrichment (6-mer frequency, TF over GST control)"
same,binding signal,ELK3,"1.18 fold enrichment (6-mer frequency, TF over GST control)"
same,binding signal,FEV,"1.31 fold enrichment (6-mer frequency, TF over GST control)"
same,binding signal,ETV5,"1.3 fold enrichment (6-mer frequency, TF over GST control)"
same,binding signal,HSF1,"1.21 fold enrichment (6-mer frequency, TF over GST control)"
same,binding signal,SPIC,"1.38 fold enrichment (6-mer frequency, TF over GST control)"
same,binding signal,ELF4,"1.36 fold enrichment (6-mer frequency, TF over GST control)"
same,binding signal,ELK4,"1.19 fold enrichment (6-mer frequency, TF over GST control)"
same,binding signal,ETV2,"1.24 fold enrichment (6-mer frequency, TF over GST control)"
same,binding signal,ELF3,"1.27 fold enrichment (6-mer frequency, TF over GST control)"
same,binding signal,CRX,"1.09 fold enrichment (6-mer frequency, TF over GST control)"
same,binding signal,ETV1,"1.42 fold enrichment (6-mer frequency, TF over GST control)"
